High-throughput results from PubChem.
Sampled rows, rich in hits. Any-hit rate of the full collection: about 12%.
PI5P4K alpha inh – inhibitors of human PI5P4K alpha; actives 1.2% (n = 330,000); max response, %; P48426; PI5P4Kalpha enzyme, ADP-Glo luminescence, 60 min; stronger effect = lower value; active means max response of -50% or lower; inconclusive means between -30% and -50%; inactive means -30% or higher; further: value at the top dose of about 77 µM
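Quantitative HTS of the MLSMR library against PI5P4Kalpha with substrate. ATP added last at 5 microM final; room temperature, 60 minutes. Remaining ATP depleted, ADP converted and read as luminescence.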
JMJD2A Tudor – JMJD2A Tudor domain (human) inhibition | O75164 | AlphaScreen JMJD2A-Tudor / H3K4me3 peptide binding | Potency, µM (highest dose often 114 µM), most hits filed as inhibitors | actives 4.4% (n = 390,000) | AID 504339; further: nearly all actives have a fitted effect of over 50% in size
BAZ2B inh – BAZ2B (human) inhibition; AlphaScreen BAZ2B-H3K14Ac peptide displacement; Potency, µM (top dose mostly 114 µM), usual class: inhibitors; actives 4.4% (n = 360,000); AID 504333; further: nearly all actives have a fitted effect of over 60% in size
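BAZ2B (50 nM) with biotin-H3(5-23)K14Ac peptide (50 nM) in PBS pH 7.4, 0.01% Tween-20, preformed 30 min, then compound 30 min at room temperature; top concentration 110uM. AlphaScreen streptavidin donor/nickel chelate acceptor beads (10 ug/mL final), 20 min dark, signal read.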
PLK1 PBD inh – blocks phosphopeptide binding to human PLK1 polo-box domain | P53350 | Plk1 PBD binding of FITC phosphopeptide, fluorescence polarization | Potency, µM, actives largely listed as inhibitors | actives 2.8% (n = 360,000); further: series mostly up to about 57 µM; nearly all actives have a fitted effect of over 65% in size
HP1b chromo inh – blocks HP1-beta chromodomain binding to methylated histone tails. Potency, µM (doses to about 114 µM), actives largely listed as inhibitors. P83916. actives 0.56% (n = 390,000). AlphaScreen HP1-beta / biotin-H3K9me3 peptide binding; further: nearly all actives have a fitted effect of over 70% in size
Target sequence (P83916 whole entry, looked up): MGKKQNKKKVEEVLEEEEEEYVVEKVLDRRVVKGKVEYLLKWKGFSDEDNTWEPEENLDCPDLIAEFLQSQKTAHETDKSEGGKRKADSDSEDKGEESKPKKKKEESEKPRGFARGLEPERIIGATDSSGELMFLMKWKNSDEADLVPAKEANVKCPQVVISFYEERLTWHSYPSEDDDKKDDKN
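AlphaScreen: HP1-beta (50 nM) preformed 30 min with biotin-H3(1-18)K9me3 peptide (50 nM) in PBS pH 7.4, 0.01% Tween-20. Compound added for 30 min at RT, then streptavidin donor/nickel chelate acceptor beads (10 ug/mL) for 30 min.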
G9a block – G9a (human) methyltransferase inhibition | G9a H3K9 monomethylation, AlphaScreen, 2 h | AID 504332 | actives 8.8% (n = 350,000) | Potency, µM (top dose mostly 102 µM), usual class: inhibitors; further: nearly all actives have a fitted effect of over 75% in size
Target sequence (Q96KQ7 913-1193 limits assumed): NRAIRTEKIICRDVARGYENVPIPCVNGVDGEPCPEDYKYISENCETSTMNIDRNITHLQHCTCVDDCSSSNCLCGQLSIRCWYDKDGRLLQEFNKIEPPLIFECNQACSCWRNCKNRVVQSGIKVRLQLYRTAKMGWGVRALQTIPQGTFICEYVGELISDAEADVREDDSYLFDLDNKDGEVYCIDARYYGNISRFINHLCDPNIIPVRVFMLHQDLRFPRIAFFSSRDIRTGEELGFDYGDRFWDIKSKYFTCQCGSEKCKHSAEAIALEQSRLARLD
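Chemiluminescent proximity detection of H3K9 monomethylation, read after 10 min bead incubation in the dark. Reaction: 20 nM G9a, 500 nM biotin-H3K9 peptide, 20 uM SAM cofactor, 2 h, room temperature, following 15 min enzyme-compound preincubation.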
Large screens that a line does not name were inactive; ! = repeats disagree. Unless noted, the call rests on the fitted dose curve; in most records, active means well fitted curve in the direction sought with a large enough effect; inconclusive means small, poorly fitted or top-dose-only effect, or another doubt; inactive means no such curve, though single readings can be large; an effect the other way counts as inactive or inconclusive.

CSCC[C@H](NC(=O)c1ccc2ccccc2c1)C(=O)N1CCC2(CC1)NCCc1[nH]cnc12	JMJD2A Tudor inconclusive, BAZ2B inh inconclusive, G9a block 45µM
COC(=O)CSc1nc2nc(C)c(Br)cc2[nH]1	G9a block 7.9µM
N#Cc1c2n(c(=S)n(-c3ccccc3[N+](=O)[O-])c1=O)CCCCC2	JMJD2A Tudor inconclusive, G9a block 39.8µM (no result: BAZ2B inh)
CCNC(=O)[C@@H]1CCCN1C(=O)[C@H](CCCN=C(N)N)NC(=O)[C@H](CC(C)C)NC(=O)[C@@H](Cc1c[nH]c2ccccc12)NC(=O)[C@H](Cc1ccc(O)cc1)NC(=O)[C@H](CO)NC(=O)[C@H](Cc1c[nH]c2ccccc12)NC(=O)[C@H](Cc1cnc[nH]1)NC(=O)[C@@H]1CCC(=O)N1	none (no result: PI5P4K alpha inh, JMJD2A Tudor, BAZ2B inh, PLK1 PBD inh, HP1b chromo inh)
CCCCn1c(SCN2C(=O)c3ccccc3C2=O)nc2cc(S(N)(=O)=O)ccc21	G9a block 39.8µM
N/N=C/C(=N\Nc1ccc(Cl)cc1)C(=O)c1ccncc1	JMJD2A Tudor inconclusive, BAZ2B inh inconclusive
CCN(CC)C(=O)CSc1nc2c(sc(=S)n2-c2ccc(C)cc2C)c(=O)[nH]1	G9a block inconclusive
c1ccc(CSc2ccc(-c3cccs3)nn2)cc1	none
CNC(=O)/C(C#N)=C/c1c(N(Cc2ccccc2)Cc2ccccc2)nc2c(C)cccn2c1=O	JMJD2A Tudor inconclusive, BAZ2B inh inconclusive, G9a block 79µM
CC(NC(=O)C12CC3CC(CC(C3)C1)C2)C(=O)NCCN(C)C (stereo unspecified)	PLK1 PBD inh 30µM
Cn1c(SCC(=O)c2cc(Cl)c(Cl)s2)nnc1-c1ccco1	JMJD2A Tudor inconclusive, PLK1 PBD inh 21µM, G9a block inconclusive
CCOC(=O)c1cnc2c(cnn2CC)c1NN=C(C)C	G9a block 30µM (no result: PI5P4K alpha inh, JMJD2A Tudor, BAZ2B inh, PLK1 PBD inh, HP1b chromo inh)
N#Cc1ccc(C(=O)N2CCCCC2c2cc(C(=O)NCc3ccccc3)no2)cc1 (stereo unspecified)	none (no result: JMJD2A Tudor, BAZ2B inh, HP1b chromo inh, G9a block)
O=C(NCC(c1cccs1)N1CCOCC1)c1ccccc1NS(=O)(=O)c1cccc([N+](=O)[O-])c1 (stereo unspecified)	JMJD2A Tudor inconclusive, BAZ2B inh inconclusive
CCCCCN(C(=O)CCC(=O)OCc1ccc(C(C)C)cc1)c1c(N)n(CCCC)c(=O)[nH]c1=O	none
COc1cccc(/C=N/N2CCN(c3ccccc3OC)CC2)c1	JMJD2A Tudor 45µM, BAZ2B inh inconclusive, G9a block inconclusive (no result: PI5P4K alpha inh)
Cc1cccc2c(N=Nc3ccc(S(=O)(=O)Nc4cccc(Cl)c4)cc3[N+](=O)[O-])c(O)[nH]c12	PI5P4K alpha inh -71, G9a block inconclusive
CCc1nn2c(=O)cc(COc3ccc(/C=C4\C(=N)N5N=C(CC(C)C)SC5=NC4=O)cc3)nc2s1	JMJD2A Tudor 45µM, BAZ2B inh inconclusive, PLK1 PBD inh inconclusive
CC(=O)Nc1ccc(NC(=O)CSc2nnc(NC(=O)C3CC(=O)N(c4ccccc4)C3)s2)cc1 (stereo unspecified)	G9a block 40µM
Cc1nc2c(Cl)cccc2[nH]1	G9a block 56µM
CN(C)CCCN1C(=O)c2cccc3c(Br)ccc(c23)C1=O	BAZ2B inh inconclusive, PLK1 PBD inh inconclusive
Cc1ccc(C(=O)NCC(=O)N2CCc3ccccc3C2)cc1C	none
FC(F)(F)c1ccccc1-c1cncnc1NCc1ccccc1	none (no result: PI5P4K alpha inh, JMJD2A Tudor, BAZ2B inh, PLK1 PBD inh, HP1b chromo inh)
CCOCCCNC(=O)C(=O)Nc1c2c(nn1-c1ccc(OC)cc1)CSC2	none (no result: PI5P4K alpha inh, PLK1 PBD inh)
CCSc1nc2sc3c(c2c2[n+]1CC(CBr)O2)CCCC3 (stereo unspecified)	JMJD2A Tudor 56µM, BAZ2B inh 56µM, G9a block 25µM
O=C(Oc1ccc(C(=S)N2CCOCC2)cc1)c1cccc([N+](=O)[O-])c1	PLK1 PBD inh inconclusive, G9a block 22µM
NC(=O)C1CCCN(C(=O)c2ccc(Cl)cc2)C1 (stereo unspecified)	none (no result: PI5P4K alpha inh)
CCc1noc(C)c1C(=O)NCCc1ccc(Cl)cc1	G9a block inconclusive
Cn1cc(Br)c(C(=O)Nc2sc3c(c2C(N)=O)CCCC3)n1	G9a block 35µM
Cc1n[nH]c(=S)n1/N=C/c1ccc(-c2ccccc2[N+](=O)[O-])o1	JMJD2A Tudor 40µM, G9a block inconclusive
Cc1cc(=O)n2nc(N(C)CC(=O)NCc3cccc(Br)c3)sc2n1	none (no result: PI5P4K alpha inh, PLK1 PBD inh)
Cc1nc2ccccc2n2c(O)c(CC(=O)O)cc12	JMJD2A Tudor inconclusive, PLK1 PBD inh 23.8µM, G9a block inconclusive (no result: PI5P4K alpha inh)
Cc1cc(C2=NNC(=NC3CC3)SC2)c(C)n1-c1c(C)n(C)n(-c2ccccc2)c1=O	G9a block inconclusive
Clc1ccccc1CN1CCN(/N=C/C=C/c2ccco2)CC1	JMJD2A Tudor 45µM, BAZ2B inh 32µM, HP1b chromo inh inconclusive (no result: G9a block)
Cc1cc(NC(=O)c2cc(-c3ccncc3)nc3ccccc23)ccc1Br	JMJD2A Tudor inconclusive (no result: BAZ2B inh, G9a block)
CCOC(=O)N1C(=O)[C@@](CC)(c2ccccc2)N1C(=O)OCC	PLK1 PBD inh 13µM (no result: G9a block)
CC1=NN(c2ccccc2)C(=O)C1(C)C	none
CCOC(=O)NC(NC(=S)Nc1ccccc1OC)C(Cl)(Cl)Cl (stereo unspecified)	PLK1 PBD inh inconclusive, G9a block inconclusive
CN(C)c1ncc2nc(-c3ccc(Cl)cc3)c(=O)n(Cc3cccs3)c2n1	none (no result: PI5P4K alpha inh, JMJD2A Tudor, BAZ2B inh, PLK1 PBD inh, HP1b chromo inh)
CCCCOc1ccc(CNC(=O)c2cnc3sc(N4CCC(C)CC4)nn3c2=O)cc1	none (no result: PI5P4K alpha inh, PLK1 PBD inh)
CCc1nc2c(OCc3ccccc3C)cccn2c1N(C)C(=O)c1ccc(C)cc1	none (no result: JMJD2A Tudor, BAZ2B inh, HP1b chromo inh, G9a block)
COc1ccccc1CNC(=O)C1CCCN(c2nnc(-n3c(C)ccc3C)s2)C1 (stereo unspecified)	none (no result: PI5P4K alpha inh, PLK1 PBD inh)
Fc1ccc2cc(-c3ccccc3)ncc2c1	none (no result: BAZ2B inh, G9a block)
CC(=O)Nc1ccc(OCCOc2ccc(/C=C3\C(=N)N4N=C(C(C)C)SC4=NC3=O)cc2)cc1	PLK1 PBD inh inconclusive
COc1ccc(OC)c(CCNC(=O)CCCn2c(=O)c3cccn3c3ccc(F)cc32)c1	none (no result: PI5P4K alpha inh, PLK1 PBD inh)
Cc1ccccc1-c1cnc(C(O)c2ccc(Cl)cc2)[nH]1 (stereo unspecified)	none (no result: JMJD2A Tudor, BAZ2B inh, HP1b chromo inh, G9a block)
CC(Sc1nnc(-c2ccccc2F)n1C)C(=O)NC1CCCCC1 (stereo unspecified)	none
COc1ccc(C(=O)CCC(=O)Nc2cc(Cl)c(O)c(Cl)c2)cc1	PI5P4K alpha inh -77
COc1cccc(-c2c(C(=O)N/N=C(\C)COc3ccccc3)nnn2-c2nonc2N)c1	none
COC(=O)c1cc2sc(C)cc2n1Cc1ccc(Br)cc1F	none (no result: PI5P4K alpha inh, PLK1 PBD inh)
COc1ccc(NC(=O)Cn2c(=O)n(-c3cccc(C)c3)c(=O)c3c2c2cc(C)ccc2n3C)cc1OC	none (no result: PI5P4K alpha inh, PLK1 PBD inh)
Cc1cc(C)n2nc(SCc3cc(=O)oc4cc(O)ccc34)nc2n1	BAZ2B inh 50µM, G9a block inconclusive (no result: PI5P4K alpha inh, JMJD2A Tudor, PLK1 PBD inh, HP1b chromo inh)
COc1cc(CCc2ccccc2)c(C(=O)O)c(O)c1C/C=C(/C)CCC=C(C)C	JMJD2A Tudor 79µM, PLK1 PBD inh 24µM (no result: BAZ2B inh, G9a block)
